Assay outcomes (PubChem)
The list is not random: actives were taken first. Their share in the collection is about 3.2%.
GSIS activator – GLuc luminescence reporter in INS-1E cells, primary screen for activators of glucose-dependent secretion of insulin; INS-1E GLuc reporter insulin secretion, 2-3 h; activation, % at 16.6 µM; actives 0.61% (n = 370,000); AID 743287, 2014;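 active means lowest replicate activation of at least 40%, so every replicate reaches that level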
ERAP1 HTS inh – human ERAP1 aminopeptidase inhibitors, primary screen, biochemical, single point, plate reader; Endoplasmic reticulum aminopeptidase 1 (Homo sapiens), Q9NZ08; recombinant ERAP1, Leu-AMC fluorescence, 60 min; inhibition, % at 10.7 µM; actives 0.15% (n = 340,000); AID 652197, 2013;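 active means mean replicate inhibition of at least 30%, or all replicates individually reaching that 30% level; inactive means mean below 30% and not every replicate reaching it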
rRNA inh HTS – reduced GFP signal of wild-type E. coli, primary screen, bacterial rRNA inhibitor project, GFP/RFP fluorescence, OD600, single point. actives 1.6% (n = 350,000). AID 720706, 2013. E. coli WT GFP vs humanized-ribosome RFP mutants, 24 h; hits give low values; DMSO median 0, no signal -100. GFP signal change (wild-type ribosome), % (concentration not given with the values);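 active means significant combined selectivity score with lowered wild-type GFP, culture density cut under 30%, mutant RFP and density less affected; inactive means any of these conditions unmet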
DENV2 CPE rescue – inhibitors of DENV2 cytopathic effect, primary screen, cell-based, plate reader, single concentration; DENV2-infected cells, cytopathic effect rescue; CPE inhibition, % at 9.99 µM; actives 1.7% (n = 350,000); in the data active means CPE inhibition above about 20%, passing the limit was not always enough; inconclusive means no clear call, values can overlap the other calls; tested in BHK-21 cells
CaV13 FRET inh – Primary screen for inhibitors of IQ motif and Ca2+-dependent inactivation inhibitor domain binding in CACNA1D, Förster resonance energy transfer in living cells, … | HEK cells, CFP/YFP FRET ICDI-IQ, plate reader, 10 min; percent FRET-ratio fall versus neutral wells | inhibition, % at 12.3 µM | actives 0.098% (n = 340,000);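 active means mean replicate inhibition of at least 30% and at least 1% of replicates passing that level; inconclusive means only one of the two criteria is met; inactive means neither criterion is met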
PGC1a acetyl inh – inhibitors of PGC1a acetylation signal, primary screen, cell-based, U2OS, AlphaScreen, inhibitor mode; AlphaScreen anti-acetyl-lysine; with virally co-expressed GCN5 acetyltransferase; inhibition, % at 15.6 µM; actives 0.17% (n = 350,000);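 active means every replicate shows inhibition of at least 40%; inconclusive means mean inhibition at least 40% but some replicate below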
Numbers stand for hits; n = inactive; u = inconclusive; x = not tested or not shown; + = active, no number.

SMILES	GSIS activator	ERAP1 HTS inh	rRNA inh HTS	DENV2 CPE rescue	CaV13 FRET inh	PGC1a acetyl inh
C[C@@H]1CN([C@@H](C)CO)C(=O)c2cc(NS(=O)(=O)c3ccc(Cl)cc3)ccc2O[C@@H](C)CCCCO[C@H]1CN(C)S(=O)(=O)c1cn(C)cn1	n	n	n	n	x	n
O=C(NC[C@H]1CC[C@@H]2[C@@H](CN2S(=O)(=O)c2ccccc2)O1)NC1CCCCC1	x	n	x	n	x	x
O=C(Cc1ccncc1)NCC[C@H]1CC[C@@H](NC(=O)C2CCC2)[C@@H](CO)O1	n	n	n	n	x	n
CN1C(=O)c2cc(NC(=O)C3CCCC3)ccc2OC[C@@H]2O[C@H](CC(=O)NCCc3ccncc3)CC[C@@H]21	n	n	n	n	x	x
O=C(O)C(Cc1ccc(O)cc1)N1C(=O)c2ccccc2C1=O (stereo not given)	48	n	n	n	n	n
COc1ccc(S(=O)(=O)N(C)C[C@H]2Oc3c(NC(=O)NC(C)C)cccc3C(=O)N([C@H](C)CO)C[C@H]2C)cc1	n	n	n	n	x	n
CO[C@@H]1CN(C)C(=O)c2cc(NS(=O)(=O)c3cccc(F)c3)ccc2OC[C@@H](C)N(Cc2cc(F)ccc2F)C[C@H]1C	n	n	n	n	x	n
CCOc1cc(/C=N/N=C(N)N)ccc1OCc1ccc(Cl)cc1	x	n	n	n	n	55.7
C[C@H](CO)N1C[C@H](C)[C@H](CN(C)CC2CCCCC2)Oc2ccc(NC(=O)Nc3cccc4ccccc34)cc2C1=O	n	n	n	n	x	n
C[C@@H]1CN([C@H](C)CO)C(=O)Cc2cc(NC(=O)Cn3cnnn3)ccc2O[C@@H]1CN(C)CC1CCCCC1	n	n	n	21.5	x	n
CCCCNC(=S)Nc1ccccc1Cc1ccccc1	n	n	-43	n	n	n
CCCNC(=O)N1[C@H](CO)[C@H](c2ccccc2)[C@@H]1CNC(=O)c1ccccc1	n	n	n	33.3	x	n
CCOc1ccc(CN2CCN(CCCc3ccccc3)CC2CCO)cc1 (stereo not given)	x	n	n	22.0	n	x
CCOCCCNC(=O)C(c1ccc(Cl)cc1)N(Cc1cccs1)C(=O)c1ccccn1 (stereo not given)	n	n	-23	n	n	n
OC[C@@H]1[C@H](c2ccc(-c3ccccc3F)cc2)[C@H]2CN(Cc3cncnc3)CCCCN12	n	n	n	u	x	n
C[C@H]1CN([C@@H](C)CO)C(=O)c2cc(C#CC3CC3)cnc2O[C@H]1CN(C)C	n	n	n	n	x	n
CCCC(=O)Nc1ccc2c(c1)OC[C@H](C)N(C(=O)CN(C)C)C[C@@H](C)[C@H](OC)CN(C)C2=O	x	x	x	n	x	n
O=C(NCCN1CCOCC1)/C(=C/c1ccccc1)NC(=O)c1ccccc1	47.4	n	n	n	n	x
COc1ccc(C2CC(c3ccccc3)=NN2c2ccc(C(N)=O)cc2)cc1 (stereo not given)	n	n	n	n	83	n
O=C(N[C@@H]1CC[C@@H](CCNC(=O)C2CCCCC2)O[C@@H]1CO)c1ccncc1	n	n	n	n	x	n
COCC#Cc1ccc([C@@H]2[C@H]3CN(C(=O)COC)CCCCN3[C@H]2CO)cc1	n	n	n	n	x	n
Clc1ccc(-c2nc3ccc(Br)cn3c2Cc2ccsc2)cc1	n	n	-22.9	u	n	n
CCOC(=O)c1ccc(N2C(=O)Cc3ccccc3C2=O)cc1	n	n	n	n	n	x
COC(=O)[C@@H]1[C@H](CCc2ccccc2)NC(=O)N(Cc2ccccc2)[C@@H]1C	x	n	n	68	n	x
FC(F)(F)c1cc(CCN2CCNC[C@H]2Cc2cccc3ccccc23)cc(C(F)(F)F)c1	+	n	n	84	n	x
SMILES	GSIS activator	ERAP1 HTS inh	rRNA inh HTS	DENV2 CPE rescue	CaV13 FRET inh	PGC1a acetyl inh
O=[N+]([O-])c1cccc(-c2nc3ccc([N+](=O)[O-])cc3[nH]2)c1	n	n	n	n	n	n
O=C(c1cccc(Oc2ccc([N+](=O)[O-])cc2)c1)N1CCOCC1	n	n	n	97	n	n
C=CCn1c(N2CCCCCC2)nc2c1c(=O)[nH]c(=O)n2C	x	x	x	x	n	n
CO[C@H]1CN(C)C(=O)c2cc(NS(=O)(=O)c3ccccc3C)ccc2OC[C@H](C)N(S(C)(=O)=O)C[C@H]1C	n	n	n	n	x	n
O=C(C[C@@H]1C[C@H]2c3cc(NC(=O)c4ccc5c(c4)OCO5)ccc3O[C@H]2[C@@H](CO)O1)NCC1CC1	n	n	n	27	x	n
COCC(C)n1c(C)cc(C(=O)COC(=O)CCc2nc3ccccc3c(=O)[nH]2)c1C (stereo not given)	n	n	n	n	n	n
COC(=O)Cc1c(O)ccn(Cc2ccc(OC)c(OC)c2)c1=O	n	n	n	n	n	x
CC(=O)c1ccc(NC(=S)Nc2ccc3cn[nH]c3c2)cc1	n	n	n	n	n	n
CCCCOC(=O)c1cc(-c2ccc(/C=N/n3cnnc3)o2)ccc1Cl	58	x	x	x	n	n
C[C@@H]1CN([C@@H](C)CO)C(=O)c2cc(NC(=O)Nc3ccc(C(F)(F)F)cc3)ccc2O[C@H]1CN(C)C(=O)Nc1ccc2c(c1)OCO2	n	n	n	n	x	n
O=C(CCc1nc2ccccc2s1)OCC(=O)c1ccccc1	n	n	-19.9	x	n	x
COc1ccc(C2=Nn3c(nnc3-c3ccccc3F)SC2)cc1OCC1CC1	79	n	n	n	n	n
CCN(CC)CCNCc1cc(Br)ccc1OCC(=O)NCc1ccccc1	n	n	n	n	n	x
CO[C@H]1CN(C)C(=O)c2ccc(NC(=O)c3ccccc3F)cc2OC[C@H](C)N(CC2CCOCC2)C[C@@H]1C	n	n	n	n	x	n
COc1ccc(-c2noc(CSc3nnc(Cc4ccccc4)n3-c3cccc(C)c3)n2)cc1OC	n	n	-26	n	n	n
CC(=O)N(c1ccccc1C)S(=O)(=O)c1ccc(Cl)cc1	n	n	n	n	n	x
COC(=O)c1ccsc1NC(=O)C1COc2ccccc2O1 (stereo not given)	x	n	-31.8	n	n	n
C/C(=N\NC(=O)c1ccc(Cn2cc([N+](=O)[O-])cn2)o1)c1cccc(NC(=O)C(C)C)c1	n	n	n	28	n	x
CC(=O)c1ccc2c(c1)C1C=CCC1C(c1ccc(S(=O)(=O)N3CCOCC3)cc1)N2 (stereo not given)	n	x	x	x	n	x
